# Bioassay records from PubChem.
# Sfp PPTase inh: blocks B. subtilis Sfp PPTase activity. hit rate 3.5% among 310,000. Potency, µM, without a hit: largest response in the series, negative = inhibition, actives largely listed as inhibitors. AID 1490. Biochemical Sfp PPTase activity, qHTS;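 also: the enzyme is Sfp with the accession as filed and its product quenches rhodamine fluorescence; 0% = enzyme reaction without inhibitor and -100% = no enzyme wells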
#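 Fluorescence-quenching assay: 15 nM Sfp-PPTase preincubated 15 min at room temperature with compound, then 5 uM rhodamine-CoA and 12.5 uM BHQ-2-labelled YbbR peptide added. Fluorescence (ex 525/em 598 nm) read at start and after 30 min; difference gives rate.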
# BAZ2B block: inhibitors of human BAZ2B bromodomain; Q9UIF8; AlphaScreen BAZ2B-H3K14Ac peptide displacement; Potency, µM (top dose mostly 114 µM), for the others: at the highest dose activity change, negative = inhibition, usual class: inhibitors; hit rate 4.4% among 360,000; AID 504333; also: % is scaled to controls: 0 for no effect and ±100 for the full control effect; nearly all actives have a fitted effect of over 60% in size
#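 In this displacement format the biotinylated H3(5-23) peptide acetylated at Lys14 serves as ligand at 50 nM, with BAZ2B at 50 nM in PBS pH 7.4 containing 0.01% Tween-20. Donor and acceptor beads are 10 ug/mL final.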
# G9a inh: G9a (human) methyltransferase inhibition; G9a H3K9 monomethylation, AlphaScreen, 2 h; Potency, µM (titrated, usually from 102 µM), without a hit: at the top dose activity, negative = inhibition, most hits filed as inhibitors; hit rate 8.8% among 350,000; AID 504332; also: % is scaled to controls: 0 for no effect and ±100 for the full control effect; nearly all actives have a fitted effect of over 75% in size
# Target sequence (Q96KQ7 913-1193 limits assumed): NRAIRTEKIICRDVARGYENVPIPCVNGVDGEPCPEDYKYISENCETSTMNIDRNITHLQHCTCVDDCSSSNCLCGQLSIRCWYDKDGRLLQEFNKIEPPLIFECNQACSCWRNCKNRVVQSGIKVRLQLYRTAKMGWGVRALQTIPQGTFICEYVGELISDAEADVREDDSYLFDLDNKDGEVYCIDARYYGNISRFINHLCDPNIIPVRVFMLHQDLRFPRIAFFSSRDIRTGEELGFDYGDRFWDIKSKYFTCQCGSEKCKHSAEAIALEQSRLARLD
#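 Quantitative HTS format: methyltransferase activity on a biotin-tagged H3K9 peptide is measured by AlphaScreen, using a rabbit anti-monomethyl-H3K9 antibody with streptavidin donor and anti-IgG acceptor beads. Final levels are 20 nM enzyme, 500 nM peptide, 20 uM SAM; 2 h RT.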
# HP1b binding inh: blocks HP1-beta chromodomain binding to methylated histone tails. P83916. AlphaScreen HP1-beta / biotin-H3K9me3 peptide binding. Potency, µM (series often up to 114 µM), without a hit: at the top dose activity change, negative = inhibition, hits mostly inhibitors. hit rate 0.56% among 390,000. AID 540317; also: nearly all actives have a fitted effect of over 70% in size
# Target sequence (P83916 whole entry, looked up): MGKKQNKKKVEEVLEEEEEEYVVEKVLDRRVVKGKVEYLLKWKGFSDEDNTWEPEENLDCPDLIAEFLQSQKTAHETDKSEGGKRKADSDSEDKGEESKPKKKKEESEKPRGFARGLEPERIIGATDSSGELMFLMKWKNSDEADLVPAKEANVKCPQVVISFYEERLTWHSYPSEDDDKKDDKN
#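 AlphaScreen: HP1-beta (50 nM) preformed 30 min with biotin-H3(1-18)K9me3 peptide (50 nM) in PBS pH 7.4, 0.01% Tween-20. Compound added for 30 min at RT, then streptavidin donor/nickel chelate acceptor beads (10 ug/mL) for 30 min.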
# JMJD2A Tudor: blocks the human JMJD2A Tudor domain; O75164; AlphaScreen JMJD2A-Tudor / H3K4me3 peptide binding; Potency, µM (titrated, usually from 114 µM), without a hit: top-dose activity change, negative = inhibition, actives largely listed as inhibitors; hit rate 4.4% among 390,000; also: % is scaled to controls: 0 for no effect and ±100 for the full control effect; nearly all actives have a fitted effect of over 50% in size
# PLK1 PBD block: PLK1 (human) polo-box domain binding inhibition; P53350; Plk1 PBD binding of FITC phosphopeptide, fluorescence polarization; Potency, µM, for the others: max response, negative = inhibition, actives largely listed as inhibitors; hit rate 2.8% among 360,000; AID 720504; also: series mostly up to about 57 µM; % is scaled to controls: 0 for no effect and ±100 for the full control effect; nearly all actives have a fitted effect of over 65% in size
# Starred values were filed as active, the others as inactive; ? = inconclusive; nt = no result given; ! = not active in a repeat; [ ] = remark or other dose. A selection: hits, their analogues and other compounds. The true share with any hit is near 12%. Calls follow the shape of the dose curve; as a rule, active = well fitted curve in the direction sought with a large enough effect; inconclusive = small, poorly fitted or top-dose-only effect, or another doubt; inactive = no such curve, though single readings can be large; an effect the other way counts as inactive or inconclusive. Potency is read from the fitted curve at half-maximal effect.
SMILES,Sfp PPTase inh,BAZ2B block,G9a inh,HP1b binding inh,JMJD2A Tudor,PLK1 PBD block
N#Cc1ccc(CN2CC3(CCNCC3)C2)cc1,-19%,nt,-4%[12.7 µM],nt,nt,nt
CN1CCN(c2ccc(N)cc2)CC1,9%,?,13µM*,-11%,?,-1%
Cn1cc(C(=O)N2CCCCC2)c2ccccc21,25%,-5%,37%,12%,-4%,-14%
Cc1cc(O)c(CN2CCN(c3ccccc3)CC2)cc1C,15%,-1%,22%[12.7 µM],34%,-17%,1%
CCOc1ccccc1CN1C2CCC1CC(c1ccc(C)cc1)C2 (configuration not stated),7%,-6%,31%,70%,-3%,-1%
OCC(O)Cc1ccc2c(c1)OCO2 (configuration not stated),5%,nt,-19%[2.33 µM],nt,nt,nt
Cc1ccc(Sc2ccc(C=C3C(=O)N(C)C(=O)N(C)C3=O)o2)cc1,8.9µM*,?,nt,?,-28%,0.53µM*
O=C(c1ccccc1F)c1cn(CC(=O)N2CCOCC2)c2ccccc12,22%,2%,17%,-9%,?,?
CCOC(=O)[C@]12Cc3c(cc(OC)c(OC)c3OC)[C@H]1N(Cc1ccccc1)C(=O)c1ccccc12,nt,nt,nt,14%,-27%,-3%
Cc1cc2c(C(C)C)c(O)c(O)c(C=O)c2c(O)c1-c1c(C)cc2c(C(C)C)c(O)c(O)c(C=O)c2c1O,89µM*!,16µM*,9.5µM*,nt,nt,nt
CCCCCSc1cc(OC)c(CCN(C)C)cc1OC,-12%,45µM*,3%[59 µM],?,?,-15%
CCCC[N+]12C3CC(C(CC)[C@H]1O)[C@@H]1C(O)C4(C[C@@H]12)c1ccccc1N(C)C34 (some centres not stated),1%,nt,nt,nt,nt,nt
COC(=O)c1ccc(CN2CCN(Cc3ccccc3)CC2)cc1,3%,-10%,-6%[59 µM],4%,79µM*,-4%
O=C(CCl)c1ccc(Oc2ccc(C(=O)CCl)cc2)cc1,50µM*,nt,?,nt,nt,nt
C=CCn1c(O)c(C(C)=NCCO)c(=O)[nH]c1=O,15%,-1%,25%[2.33 µM],-2%,-15%,-10%
CC1=CCCC2C1(C)CCC(C)C2(C)CC/C(C)=C/C[n+]1cn(C)c2c(N)ncnc21 (configuration not stated),-25%,nt,-17%[2.33 µM],nt,nt,nt
CCOC(=O)CN1C(=O)CC(C[C@@H](O)C2C[C@@H](C)C[C@H](C)C2=O)CC1=O (some centres not stated),5%,nt,?,nt,nt,nt
Cn1c(O)c(/C=C/C=Nc2ccccc2)c(=O)n(C)c1=S,-11%,-1%,45µM*,24%,-14%,14%
Cc1ccc(N2C(=O)NC(=O)/C(=C/c3cnn(-c4ccc(C)cc4)c3)C2=O)cc1,-3%,2%,3.5µM*,46%,-8%,1.2µM*
CCN(CC)c1ccc(/C=C2\C(=O)NC(=O)N(Cc3ccco3)C2=O)cc1,?,50µM*,?,-12%,?,?
CC(n1cc(C[C@H](N)C(=O)O)c2ccccc21)n1cc(C[C@H](N)C(=O)O)c2ccccc21,28µM*,nt,5%[59 µM],nt,nt,nt
CC12CCC(=O)C=C1CCC1C2CCC2(C)C(O)CCC12 (configuration not stated),21%,17%,7%,39%,-19%,-13%
C[C@@H]1CCc2cc(F)cc3c(=O)c(C(=O)O)cn1c23,3%,nt,17%[21.5 µM],nt,nt,nt
CCCCCCCCCCCCCCCCOC[C@@H](O)COP(=O)([O-])OCC[N+](C)(C)C,7%,nt,26%[59 µM],nt,nt,nt
Cc1ccccc1N1C(=O)/C(=C/c2ccco2)C(=O)NC1=S,20µM*,1.1µM*,1.8µM*,nt,nt,nt
SMILES,Sfp PPTase inh,BAZ2B block,G9a inh,HP1b binding inh,JMJD2A Tudor,PLK1 PBD block
Cc1ncc(CNC(=O)N(CCCl)N=O)c(N)n1,-28%,-10%,17µM*!,24%,-34%,-9%
CCOC(=O)[C@]12Cc3cc(Cl)ccc3[C@H]1N(C1CCCCC1)C(=O)c1ccccc12,nt,nt,nt,nt,nt,1.9µM*
N#CCCN,nt,nt,-17%[59 µM],nt,nt,nt
O=P1(Oc2ccccc2)CC=CC(COC(c2ccccc2)(c2ccccc2)c2ccccc2)O1 (configuration not stated),-3%,nt,nt,20%,-30%,nt
Cc1cc(C)cc(Oc2nc3ccccn3c(=O)c2/C=C(\C#N)c2nc3ccccc3s2)c1,nt,-18%,3.5µM*,50%,-12%,nt
N#CC1(N2CCCCC2)CCCCC1,14%,nt,-4%[12.7 µM],nt,nt,nt
O=C(c1cccc(Cl)c1)C1CCCN(Cc2cccc3cnccc23)C1 (configuration not stated),-1%,?,?,?,45µM*,?
O=[N+]([O-])c1cccnc1N1CCCNCC1,10%,-3%,45µM*,10%,-17%,-1%
NC1CCCCC1N=Cc1c(O)n(CCc2ccc(F)cc2)c(=O)[nH]c1=O (configuration not stated),3%,45µM*,1µM*,25%,-20%,-1%
Cc1c(N=Nc2c(O)n(Cc3ccccc3)c(=O)[nH]c2=O)c(=O)n(-c2ccccc2)n1C,7%,10µM*,?,39%,20µM*,-20%
COc1cccc(CN2CCN(C(=O)Cc3ccccc3OC)CC2)c1,8%,-10%,nt,30%,-5%,-8%
O=[N+]([O-])c1cc(Cl)c(O)c(-[n+]2c(-c3ccccc3)cc(-c3ccccc3)cc2-c2ccccc2)c1,-5%,?,50µM*,5%,?,1%
Clc1ccc(CCC(Cn2ccnc2)Sc2c(Cl)cccc2Cl)cc1 (configuration not stated),nt,?,?,-13%,25µM*,-16%
CC[C@H](C)[C@H](NC(=O)CN)C(=O)N[C@@H](CC(C)C)C(=O)NCC(=O)N[C@@H](Cc1ccccc1)C(=O)N[C@H](C(=O)N[C@@H](Cc1ccccc1)C(=O)N[C@H](C(=O)N[C@@H](CC(C)C)C(=O)O)[C@@H](C)O)C(C)C,7%,nt,nt,nt,nt,nt
